This is a sample that favours compounds with a hit; in the whole collection about 3.9% have one here.
SARS 3CLpro inh: SARS-CoV 3CLpro protease inhibition | P0C6X7 | recombinant SARS-CoV 3CLpro, quenched FRET peptide cleavage | 290,000 tested, 0.14% active | inhibition, % at 6 µM; in the data active = inhibition above about 12%
BoNT-F LC inh: inhibitors of Botulinum neurotoxin F light chain protease; Multiplex microsphere protease cleavage assay, flow cytometry; inhibition, % at 10 µM; 360,000 tested, 0.22% active; in the data active = inhibition above about 35%, passing the limit was not always enough; inconclusive = no clear call, values can overlap the other calls; note: plate controls were buffer without enzyme for full effect and enzyme alone for no effect
Autofluor counter: flagged as autofluorescent in microsphere protease counterscreen | compound autofluorescence counterscreen, microsphere flow cytometry; active compounds read high | AID 624483 | fluorescence intensity (no concentration beside the values) | 360,000 tested, 3.1% active; in the data active = fluorescence intensity above about 16000; inconclusive = no clear call, values can overlap the other calls
Anthrax LF inh2: anthrax lethal factor protease inhibition; multiplex microsphere protease cleavage assay, LF; inhibition, % at 10 µM; 360,000 tested, 0.12% active; AID 588501; note: plate controls were buffer without enzyme for full effect and enzyme alone for no effect
Target sequence (P15917 whole entry, looked up): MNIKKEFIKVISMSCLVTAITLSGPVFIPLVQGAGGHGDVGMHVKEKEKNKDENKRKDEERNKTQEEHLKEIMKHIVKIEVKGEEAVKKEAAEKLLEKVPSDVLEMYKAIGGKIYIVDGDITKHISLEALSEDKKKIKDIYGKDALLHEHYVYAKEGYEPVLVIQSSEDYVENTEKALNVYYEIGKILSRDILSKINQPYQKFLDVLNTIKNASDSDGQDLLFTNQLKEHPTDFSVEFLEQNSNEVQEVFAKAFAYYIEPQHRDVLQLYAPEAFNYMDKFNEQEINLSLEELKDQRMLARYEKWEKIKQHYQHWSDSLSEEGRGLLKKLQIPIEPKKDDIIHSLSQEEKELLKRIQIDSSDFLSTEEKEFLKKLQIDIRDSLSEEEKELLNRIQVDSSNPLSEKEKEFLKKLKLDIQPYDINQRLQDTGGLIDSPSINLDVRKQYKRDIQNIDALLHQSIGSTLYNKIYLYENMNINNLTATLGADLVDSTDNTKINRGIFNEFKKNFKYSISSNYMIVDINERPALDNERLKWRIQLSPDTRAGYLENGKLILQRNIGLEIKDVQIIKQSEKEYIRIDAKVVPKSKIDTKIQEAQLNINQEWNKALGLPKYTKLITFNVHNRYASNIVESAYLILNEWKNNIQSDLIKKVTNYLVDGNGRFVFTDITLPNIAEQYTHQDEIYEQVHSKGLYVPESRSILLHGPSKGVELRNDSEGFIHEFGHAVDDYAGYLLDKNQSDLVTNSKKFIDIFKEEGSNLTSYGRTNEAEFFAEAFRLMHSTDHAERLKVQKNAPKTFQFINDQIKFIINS
BoNT A protease: blocks Botulinum neurotoxin A light chain protease. multiplex microsphere protease substrate cleavage, flow cytometry. inhibition, % at 10 µM. 360,000 tested, 0.17% active. AID 588499; note: plate controls were buffer without enzyme for full effect and enzyme alone for no effect
CCHF vOTU inh: blocks the CCHF virus ovarian tumor domain protease; CCHFV vOTU protease, Pep-AMC fluorescence; inhibition, % at 11.5 µM; 370,000 tested, 0.55% active; in the data active = inhibition above about 30%; note: 0% = vehicle wells with enzyme and 100% = no enzyme wells
The depositor's hits bear a star; ? = inconclusive; / = not tested or not shown. Cut-off read from the data, not from the text of the source, unless noted: active = inhibition above about 30%; inconclusive = no clear call, values can overlap the other calls; inactive = below that.

SMILES | SARS 3CLpro inh | BoNT-F LC inh | Autofluor counter | Anthrax LF inh2 | BoNT A protease | CCHF vOTU inh
Cc1ccc(N(CC(=O)N2CCN(c3ccccc3F)CC2)S(=O)(=O)c2c(C)noc2C)cc1 | 8 | 0 | 5698 | -6 | -1 | 5
CS(=O)(=O)c1ccc(C(=O)NC2CCOC2=O)cc1 (centres undefined) | -3 | -6 | 21657* | -5 | ? | 7
COc1ccc(N2CCN(c3oc(-c4ccco4)nc3C#N)CC2)cc1 | 3 | 6 | 20889* | -6 | ? | -9
Cc1nn(-c2ccccc2)c(N2CCCC2)c1/C=N/O | -1 | -6 | 24403* | 1 | -6 | /
C#Cc1ccc(NC(=O)C2(C)CCN2C(=O)C2(c3ccccc3)CCCC2)cc1 (centres undefined) | / | -3 | 3805 | -3 | 0 | 1
Cc1ccc(NC(=S)NNC(=O)CSc2nnc(-c3ccc(C)cc3)n2C2CCCCC2)cc1 | / | / | / | / | / | 15
COC(=O)c1nc(NC(=O)c2ccccc2Cl)n[nH]1 | -4 | 1 | 22352* | -1 | 2 | 1
Cc1cc(C)n2nc(C(=O)OC(C)C(=O)c3ccccc3)nc2n1 (centres undefined) | / | 6 | 5800 | -1 | 3 | -5
Cc1cccc(C)c1N1C(=O)[C@@H]2C(c3ccccc3Cl)=NO[C@@H]2C1=O | 2 | 8 | 5482 | -2 | 0 | -4
CCOc1cc(/C=C2\SC(=S)N(Nc3ccccc3)C2=O)ccc1O | -1 | 30 | 3712 | 42* | 39* | 8
CCCc1nc(S(=O)(=O)Cc2ccc(Cl)cc2Cl)n[nH]1 | 0 | 8 | 17841* | 0 | 5 | 5
CS(=O)(=O)Nc1ccc(C(=O)Nc2ccc3c(c2)OCO3)cc1 | 4 | -5 | 2213 | -2 | 0 | -14
O=C(Nc1ccc(OC(F)(F)F)cc1)Nc1c(-c2ccc(C(F)(F)F)cc2)nc2ncccn12 | / | / | / | / | / | 0
c1nc(N2CCOCC2)c2c3c(sc2n1)CCCC3 | -2 | -2 | 23015* | -1 | 0 | -5
CO/N=C/NC(=O)c1cn(-c2ccc(F)cc2)c(=O)c2ccccc12 | -5 | -2 | 16209* | -4 | -1 | -7
COc1ccc(C(=O)N(C)C2CCCCC2)cc1S(=O)(=O)N1CCOCC1 | / | 5 | 5358 | -1 | 2 | -17
CC(=O)Nc1ccc2c(c1)nc1n2CCSC1 | -2 | 1 | 18041* | -1 | 5 | 16
CCN(C(=O)c1ccccc1)c1ccc([N+](=O)[O-])cc1 | 1 | -2 | 8149 | 1 | 0 | 2
Cc1cccc(-c2c3c(=O)n(C)c(=O)n(C)c3cn2-c2ccc(O)cc2)c1 | 3 | -2 | 20937* | 0 | -1 | 0
CC(=O)C(N=Nc1ccccc1)(Sc1nnc(-c2ccccc2)n1-c1ccccc1)C(=O)Nc1ccccc1 (centres undefined) | 3 | 4 | 19172* | -3 | 3 | 6
CO/N=C/c1ccc(N2CCN(C(=O)c3ccc(C)cc3)CC2)c([N+](=O)[O-])c1 | 3 | -4 | 24171* | -5 | -4 | 16
C/C(=C\c1ccccc1)C(=O)n1nnc2ccccc21 | 0 | -9 | 17498* | -7 | -6 | -4
COc1ccc(N2C(=O)CCC(C(C)=O)=C2C)cc1 | -9 | 1 | 22405* | -2 | ? | -2
O=C(OC12CCCN(C1)/C(=C/c1ccncc1)C2)c1cccc(F)c1 (centres undefined) | / | / | / | / | / | 0
Clc1cccc(OCCN2CCOCC2)c1 | 5 | -3 | 16577* | -2 | 0 | 10
Clc1ccc(-c2csc(N/N=C/c3cccnc3)n2)c(Cl)c1 | -2 | -8 | 6647 | -2 | 0 | 12
CC(=O)N(c1ccccc1C)C1CCCC1 | -2 | -9 | 2268 | -1 | 0 | -14
CCC(=O)c1cc2c(cc1NC(=O)c1ccc(C)cc1)OCCO2 | -1 | 5 | 20255* | 0 | ? | -9
CC(C)C[C@H]1COc2cc(Br)ccc2S(=O)(=O)N1Cc1cn(CCC2OCCCO2)nn1 | / | / | / | / | / | -3

Screening data: PubChem BioAssay, several laboratories
